The values below come from PubChem BioAssay AID485297 (National Center for Advancing Translational Sciences (NCATS), 2010).

Molecules are shown by their SMILES. The campaign covered roughly 320,000 compounds. About 9,100 (2.8%) were called active. Roughly 3% stayed inconclusive and do not appear here. The entries come from a sample that favours actives as a whole. Unmarked numbers belong to inactive results. The call rests on the fitted dose curve; in most records, active means well fitted activation curve with a large enough effect; inconclusive means small, poorly fitted or top-dose-only effect; inactive means no such curve, though single readings can be large or run the other way.
Potency means the concentration at half of the fitted maximal effect.

A short description of this assay: qHTS Assay for Rab9 Promoter Activators. Further: nearly all actives have a fitted effect of over 60% in size. On activation, negative = inhibition: % of control where 0% means no effect. The settings on record: Huh7 Rab9 promoter-luciferase reporter, luminescence, 24 h; series mostly up to 9.22 µM; activation, negative = inhibition: at the top concentration. In outline:
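Huh7 reporter line, Rab9 promoter upstream of luciferase. Compound exposure 24 h at 37 °C in reduced-serum medium with 10% FBS. Read-out: luminescence.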
On to `COc1ccccc1N1CCN(C(=O)Cn2nnc(-c3cccs3)n2)CC1`, for which the “activation, negative = inhibition” value was -2.68%. As to `COc1ccc(OCc2cc(C(=O)N3CCCC3)no2)c2ccccc12`, the Potency is 3980 nM (active). With `CCC1(C)CC(=O)NC1=O` (stereo not given), the activation, negative = inhibition was 7.83% [at 46.1 µM]. For `CNS(=O)(=O)c1cccc(C(=O)OCCCC(=O)c2ccccc2)c1`, the “activation, negative = inhibition” value is -6.66%. Regarding `O=C(COc1nc2ccccc2nc1N1CCOCC1)NCC(F)(F)F`, the “activation, negative = inhibition” value was 1.89%. For the compound `Cc1ccc(NC(=O)CN(C)C(=O)COC(=O)c2nccnc2N)cc1`, the “activation, negative = inhibition” value was -6.5%. Turning to `COc1ccccc1OCC(=O)OCc1cc(-c2ccco2)on1`, the “activation, negative = inhibition” value was 1.46%. For `Cc1ccc(C)c(NC(=O)CCC(=O)NNC(=O)c2cccs2)c1`, the “activation, negative = inhibition” value is -4.78%. As for `CCOC(=O)c1c(C)[nH]c(C(=O)OCC(=O)N2CCCC2=O)c1C`, the “activation, negative = inhibition” value was 5.19%. On to `Cc1nc(/N=C(\N)NC(=O)NC2CCCCC2)nc2ccccc12`, for which the “activation, negative = inhibition” value was -23.8%. As to `Cc1nc(-c2ccccc2)sc1C(=O)/C=C/N(C)C`, the Potency is 2820 nM (active). For the compound `CCCc1cc(C(=O)Nc2ccc(C(=O)OC)cc2)cs1`, the “activation, negative = inhibition” value is 24.7%. In the case of `CCn1c2ccc(F)cc2c2nnc(SCCN3CCOCC3)nc21`, the “activation, negative = inhibition” value is 0.369%. As to `Nn1c(SCC(=O)Nc2nccs2)nnc1-c1ccco1`, the “activation, negative = inhibition” value was -2.6%. As for `Cc1nonc1NC(=O)c1oc2ccccc2c1C`, the “activation, negative = inhibition” value is 27.1%. For `COc1ccc(C(=O)CSc2nnc(NC(=O)C3CC(=O)N(c4cccc(OC)c4)C3)s2)cc1` (stereo not given), the “activation, negative = inhibition” value was -1.42%.

Regarding `CN(C)c1ccc(-c2nnc(-c3cccnc3)o2)cc1`, the Potency was 1580 nM (active). On to `Cc1cccc(Nc2nnc(SCC(=O)c3c(N)n(C4CC4)c(=O)[nH]c3=O)s2)c1C`, for which the “activation, negative = inhibition” value was -5.09%.

For `CN1CCN(c2ccc(NC(=O)c3ccccc3)cc2)CC1`, the Potency is 1580 nM (active).

As for `Cc1cc(/C=C2/C(=N)N3C(=NC2=O)SN=C3S(C)(=O)=O)c(C)n1-c1ccccc1`, the Potency is 3550 nM (active). Take `CCCC(=O)N1c2ccc(-c3csc(N)n3)cc2CC1C` (stereo not given): the Potency was 2820 nM (active).

On to `CCOC(=O)c1c(C)[nH]c(C2=NNC(=NC(C)COC)SC2)c1C` (stereo not given), for which the Potency is 1580 nM (active). As to `O=S(=O)(NCCCCCCNS(=O)(=O)c1c(F)cccc1F)c1ccc2c(c1)OCCO2`, the “activation, negative = inhibition” value is 0.689%. `CC(C)Nc1ccc(-n2nc3ccccc3[n+]2[O-])cc1`: the Potency is 501 nM (active).

On to `CC(C)C(=O)Nc1c(O)c2ccccc2[nH]c1=O`, for which the “activation, negative = inhibition” value is -2.25%.

`CC1CCN(C(NC(=O)c2ccco2)C(=O)c2ccccc2)CC1` (stereo not given): the “activation, negative = inhibition” value is 1.11%. Take `NS(=O)(=O)c1ccc(CCNC(=O)COC(=O)COc2cccc(C(F)(F)F)c2)cc1`: the “activation, negative = inhibition” value is 0.927%.

For the compound `Clc1ccc(Cc2nnc(-c3cccs3)o2)cc1`, the “activation, negative = inhibition” value is 23.6%. `COC(=O)c1ccc(-c2c(-c3ccccc3)ncc3cc(OC)c(OC)cc23)cc1`: the “activation, negative = inhibition” value was 1.03%. With `O=C(Nc1ccc(Br)cc1)C1CCC(=O)N1Cc1ccccc1Cl` (stereo not given), the “activation, negative = inhibition” value was -2.51%. Take `CC1(NC(=O)CCS(=O)(=O)c2ccc(Cl)cc2)CCS(=O)(=O)C1` (stereo not given): the “activation, negative = inhibition” value was -0.164%.

For the compound `CCOc1ccc(N/C=C/C(=O)c2ccccc2)cc1`, the Potency was 316 nM (active). As to `COc1cccc(CC(=O)Nc2nc(-c3ccc(OC)c(OC)c3)cs2)c1`, the “activation, negative = inhibition” value is -3.51%. Consider `Cc1cccc(NC(=O)Nc2ccc3c(c2)OCO3)n1`, for which the Potency was 2240 nM (active). Turning to `COc1cc(/C=N/O)ccc1OCc1ccc([N+](=O)[O-])cc1`, the Potency is 2000 nM (active). In the case of `O=c1c(-c2ccccc2)coc2c(CN3CCOCC3)c(O)ccc12`, the “activation, negative = inhibition” value was 0.818%. For `CCOC(=O)c1ccc(NC2Nc3cc(C)nn3S2)cc1` (stereo not given), the “activation, negative = inhibition” value was -8.1%. As for `CCOc1c(Nc2cccc(Cl)c2)c(=O)c1=O`, the “activation, negative = inhibition” value is -5.39%. The same measure, in the same setting: the figure for `CCOc1cc(/C=C/C(=O)OCC(=O)NCCN2C(=O)CSC2=O)ccc1OCC(C)C` is 18.5%; for `COc1cccc(NC(=O)COC(=O)/C=C/c2ccco2)c1` it is -3.31%. Consider `COc1ccc(OCc2n[nH]c(=S)n2N)cc1`, for which the “activation, negative = inhibition” value was -6.39%. With `CN(CC(=O)Nc1ccc(F)cc1)CC(=O)N1CCCCC1`, the “activation, negative = inhibition” value is -1.1%. Turning to `COc1ccccc1N1CCN(CC(=O)Nc2ccnn2C2CCCC2)CC1`, the “activation, negative = inhibition” value was -1.51%. As for `CC1CC2C3CCC4=CC(=O)C=C[C@]4(C)[C@@]3(F)[C@@H](O)C[C@]2(C)[C@@]1(O)C(=O)CO` (stereo not given in full), the “activation, negative = inhibition” value is 4.04% [at 46.1 µM]. On the same count and under the same terms, the figure for `O=C(Nc1ccc2ccccc2c1)/C(=C\c1ccc2c(c1)OCO2)NC(=O)c1ccco1` is -6.34%.

In the case of `CN(C(=O)COC(=O)Cn1cnc2c1c(=O)n(C)c(=O)n2C)C1(C#N)CCCCC1`, the “activation, negative = inhibition” value was 2.9%. In the case of `O=C(Nc1ccccc1)N1CCC(C(=O)N2CCN(Cc3ccccc3)CC2)CC1`, the “activation, negative = inhibition” value is 7.55%. `Cc1ccc2cc(/C=N/NC(=O)[C@@H]3CCCN3)c(Cl)nc2c1`: the “activation, negative = inhibition” value is -0.292%. In the case of `CN1CCN(S(=O)(=O)c2ccc(NC(=S)NC(=O)C3CC3)cc2)CC1`, the “activation, negative = inhibition” value was 2.23%.

With `CCC(=O)c1ccc(OCC(=O)N(CC)CC2COc3ccccc3O2)cc1` (stereo not given), the “activation, negative = inhibition” value was -2.01%. Turning to `CCOC(=O)C1CCCN(C(=O)c2ccc(C)c(S(=O)(=O)N3CCCCC3)c2)C1` (stereo not given), the “activation, negative = inhibition” value was -3.63%. Still for that read-out and setting: the figure for `O=C(Nc1cccc(NC(=O)c2ccc(Br)cc2)c1)c1ccccc1` is -4.51%. Take `CC(=O)Nc1cccc(-c2csc(Nc3cccc(C)n3)n2)c1`: the Potency is 1580 nM (active). Consider `O=C(NCCOc1ccccc1)c1ccccc1`, for which the Potency was 708 nM (active). `COc1ccc(C(=O)NC2CCN(C(=S)NCCc3ccccc3)CC2)cc1`: the “activation, negative = inhibition” value is -5.13%.
